Reference: PubChem BioAssay (NCATS)
Inconclusive results are not listed. Unmarked numbers belong to inactive results. Activity calls are given as the source filed them. Calls come from the whole dose curve; as a rule, active = well fitted cell-killing curve with a large enough effect; inconclusive = small, poorly fitted or top-dose-only effect; inactive = flat fitted curve, though single readings scatter.

Test: Cell Viability - LYMP2-007 (AID 979);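 note: cells exposed to compound for 24 h before reading; nearly all actives have a fitted effect of over 60% in size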;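 for activity change, negative = cytotoxicity: 0% = DMSO only and the negative end = 92 µM tetraoctylammonium bromide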
Conditions: LYMP2-007 lymphoblastoid cell viability; series mostly up to 92.2 µM; activity change, negative = cytotoxicity: at the top concentration
Text: NIH Chemical Genomics Center [NCGC]
NIH Molecular Libraries Screening Centers Network [MLSCN]
National Institutes of Environmental Health Sciences [NIEHS]
National Toxicology Program [NTP]
We have developed a 1536-well cell-based assay for quantitative high throughput screening (qHTS) against a number of cell lines to determine in vitro cytotoxicity of small molecules. This particular assay uses a human lymphoblastoid cell line (LYMP2-007) purchased from Coriell Institute for Medical Research.
NCGC Assay Protocol Summary:
The CellTiter-Glo luminescent cell viability assay (Promega) is a homogeneous method to measure the number of viable cells in culture. The end point readout of this assay is based on quantitation of intracellular ATP, an indicator of metabolic activity, using the luciferase reaction. Luciferase catalyzes the oxidation of beetle Luciferin to oxyluciferin and light in the presence of ATP. The luminescent signal is proportional to amount of ATP present.
Using the CellTiter-Glo luminescent cell viability assay, the amount of cellular ATP was measured in the lymphoblastoid cell line with complete culture medium following compound treatment for 24 hours. The assay was performed in opaque white Kalypsys 1536-well plates. In the screen, tetraoctylammonium bromide was used as positive control. Library compounds were measured for their ability to cause acute toxicity in the cell line, as reflected by a decrease in intracellular ATP levels, in a concentration-dependent manner. […] AC50 values were determined from concentration-response data modeled with the standard Hill equation.
qHTS protocol for CellTiter Glo lymphoblastoid cellular assay
[Step] [Parameter] [Value] [Description]
1. Reagent; 5 uL; 2500 lymphoblastoid cells/well
2. Time; 5 hr; 37 C incubation
4. Controls; 23 nL; Tetraoctylammonium bromide 6.4pM to 92 uM
5. Time; 24 hr; 37 C incubation
6. Reagent; 5 uL; CellTiter Glo reagent
7. Time; 30 min; Room Temperature
8. Detection; Luminescence; Viewlux plate reader
Keywords: cell viability, cytotoxicity, lymphoblastoid cell line, luminescence, NTPHTS, NTPHTS_NCGC, NIEHS, DSSTox, MLSMR, MLSCN, NIH Roadmap, qHTS, NCGC
Potency is the fitted concentration of half-maximal effect.

Compound | activity change, negative = cytotoxicity [%] | Potency
CCCCCCCC/C=C\CCCCCCCC(=O)N(CCO)CCO | -6.29 | 
Cc1c2ccccc2c(C)c2c1ccc1ccccc12 | -18.1 | 
CCCCC(CC)COP(=O)(OCC(CC)CCCC)OCC(CC)CCCC (stereo not given) | -9.09 | 
CCCCCCc1ccc(-c2ccc(C#N)cc2)cc1 | -3.03 | 
O=[N+]([O-])c1cccc(I)c1 | -2.61 | 
CCc1ccc(C(c2ccc(CC)cc2)C(Cl)Cl)cc1 | 6.17 | 
Brc1ccc(-c2ccccc2)cc1 | 4.58 | 
c1ccc2ncccc2c1 | -0.801 | 
Brc1cc(Oc2cc(Br)c(Br)c(Br)c2Br)c(Br)c(Br)c1Br | -2.81 | 
CC(C)COC(=O)COc1cc(Cl)c(Cl)cc1Cl | 1.87 | 
CC(CCC(=O)O)(c1ccc(O)cc1)c1ccc(O)cc1 | 3.62 | 
O=[N+]([O-])c1cc(N(CCO)CCO)ccc1NCCO | -21.7 | 
OCC(CO)(CBr)CBr | -0.386 | 
C/C=C1/C(=O)C[C@H]2[C@@H]3CCC4=CC(=O)CC[C@]4(C)[C@H]3CC[C@]12C |  | 39.8 µM (active)
Oc1ccc2c(c1)OCO2 | -6.65 | 
CCCCC(CC)COC(=O)COc1ccc(Cl)cc1Cl (stereo not given) | 1.04 | 
O=[N+]([O-])c1ccc(F)cc1F | 3.11 | 
C/C=C/C=C/C=O |  | 39.8 µM (active)
CC1=C(/C=C/C(C)=C/C=C/C(C)=C/C=O)C(C)(C)CCC1 |  | 39.8 µM (active)
c1ccc(CSCc2ccccc2)cc1 | -3.03 | 

Compound | activity change, negative = cytotoxicity [%] | Potency
Cc1cc(=O)oc2cc(O)cc(O)c12 | -1.81 | 
O=C(OCc1ccccc1)c1ccccc1O | 4.04 | 
O=C(Cl)c1ccc([N+](=O)[O-])cc1 | -6.31 | 
CC(=O)Nc1cccc(C)c1 | -9.41 | 
CC/C=C/C/C=C/C/C=C/CCCCCCCC(=O)OCC |  | 31.6 µM (active)
COc1ccc(C(=O)Nc2ccccc2)cc1[N+](=O)[O-] | -2.41 | 
C=Cc1cccc(C)c1 | -7.46 | 
Cc1ccc(S(N)(=O)=O)cc1 | -4.18 | 
NC(=O)c1ccc([N+](=O)[O-])cc1 | -16.1 | 
CCOC(=O)C1OC1c1ccccc1 (stereo not given) | 5.24 | 
C=C(C#N)C(=O)OCC | -13.7 | 
O=C1OC(=O)c2ccccc21 | -26 | 
Cc1ccc(C(=O)O)cc1[N+](=O)[O-] | -6.68 | 
S=C(NC1CCCCC1)NC1CCCCC1 | -6.44 | 
Nc1ccc2c(c1)C(=O)c1ccccc1C2=O | -17.9 | 
Cc1cc2nc(N)sc2cc1C | -11.8 | 
C[Si](C)(C)Cl | -3.1 | 
COc1cc(-c2ccc(N=C=O)c(OC)c2)ccc1N=C=O | -5.69 | 
CN(C)c1ccc(Cc2ccc(N(C)C)cc2)cc1 | -6.33 | 
O=C1c2ccccc2C(=O)C1(O)O | -26.4 | 
